{"source": "PubChem BioAssay (NCATS)", "note": "Results filed as inconclusive are left out. A call without a number means that no potency is given here. Active and inactive are the calls of the source. The call rests on the fitted dose curve; in most records, active means well fitted inhibition curve with a large enough effect; inconclusive means small, poorly fitted or top-dose-only effect; inactive means flat fitted curve, though single readings scatter. Potency means the concentration at half of the fitted maximal effect.", "data": [{"experiment": "P-glycoprotein substrates identified in KB-8-5-11 adenocarcinoma cell line, qHTS therapeutic library screen (AID 1346987); further: nearly all actives have a fitted effect of over 65% in size", "settings": "KB-8-5-11 (P-gp overexpressing) viability, CellTiter-Glo, 72 h; series mostly up to 44.5 µM", "summary_of_the_method": "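KB-8-5-11, a colchicine-selected P-gp-overexpressing KB-3-1 subline, was grown without colchicine for the assay. Cells were seeded at 500 cells/well, dosed in concentration-response and incubated 72 h at 37 degree C, 5% CO2. Viability was read by CellTiter-Glo luminescence.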", "values": [{"compound": "Clc1ccccc1Cl", "Potency": "inactive"}, {"compound": "OC(c1ccccc1)(c1ccccc1)C1CN2CCC1CC2", "note": "(stereo not given)", "Potency": "inactive"}, {"compound": "CC1C/C=C/C(O)C(O)CC/C=C/c2cc(O)cc(O)c2C(=O)O1", "note": "(stereo not given)", "Potency": "inactive"}, {"compound": "O=C(N1CCOCC1)N1CCN(c2ccc(Cl)cc2)CC1", "Potency": "inactive"}, {"compound": "O=C(O)c1ccnc2cc(C(OCCN3CCCCC3)c3ccccc3Cl)[nH]c12", "note": "(stereo not given)", "Potency": "inactive"}, {"compound": "O=C1CN(O)C(c2ccccc2)=c2cc(Cl)ccc2=N1", "Potency": "inactive"}, {"compound": "CCOc1ccc2c3c1O[C@H]1[C@@H](O)C=C[C@H]4[C@@H](C2)N(C)CC[C@@]341", "Potency": "inactive"}, {"compound": "NCC[C@H](O)C(=O)N[C@@H]1C[C@H](N)[C@@H](O[C@H]2O[C@H](CN)[C@@H](O)[C@H](O)[C@H]2N)[C@H](O[C@@H]2O[C@H](CO)[C@@H](O)[C@H]2O)[C@H]1O", "Potency": "inactive"}, {"compound": "C/C=C(\\C)C(=O)OC1CC2C(C)(C)OC(=O)CC(OC(C)=O)C2(C)C2CC(OC(=O)C(C)C)C3(C)C(c4ccoc4)CC4OC43C12C", "note": "(stereo not given)", "Potency": "inactive"}, {"compound": "C[C@]12CC[C@H]3[C@@H]([C@H](O)CC4=CC(=O)CC[C@@]43C)[C@@H]1CC[C@@H]2O", "Potency": "inactive"}, {"compound": "[2H]C([2H])([2H])[C@H](N)Cc1ccccc1", "Potency": "inactive"}, {"compound": "Cc1cccc(NC(=O)N[C@@H]2N=C(c3ccccc3)c3ccccc3N(C)C2=O)c1", "Potency": "inactive"}, {"compound": "O=c1[nH]c(=O)n(Cl)c(=O)n1Cl", "Potency": "inactive"}, {"compound": "C/C(=C\\c1csc(C)n1)[C@@H]1C[C@@H]2O[C@]2(C)CCC[C@H](C)[C@H](O)[C@@H](C)C(=O)C(C)(C)[C@@H](O)CC(=O)O1", "Potency": "36.6 nM (active)"}, {"compound": "C[C@]12CC[C@H](OS(=O)(=O)O)CC1=CC[C@@H]1[C@@H]2CC[C@]2(C)C(=O)CC[C@@H]12", "Potency": "inactive"}, {"compound": "N#CC(C#N)=Cc1cc(O)c(O)c(O)c1", "Potency": "inactive"}, {"compound": "C1=C2CCCN[C@H]2[C@@H]2C[C@H]1[C@H]1CCCCN1C2", "Potency": "inactive"}, {"compound": "O=Cc1ccco1", "Potency": "inactive"}, {"compound": "CC(N)Cc1ccc(O)cc1", "note": "(stereo not given)", "Potency": "inactive"}, {"compound": "COC([CH2][Hg])CNC(=O)c1ccccc1OCC(=O)O", "note": "(stereo not given)", "Potency": "inactive"}, {"compound": "C=CC(C)(O)CC/C=C(\\C)C(=O)O[C@H]1[C@H](O)[C@@H](CO)O[C@@H](OC(=O)[C@]23CCC(C)(C)CC2C2=CCC4[C@@]5(C)CC[C@H](O[C@@H]6O[C@H](CO[C@@H]7OC[C@H](O)[C@H](O)[C@H]7O[C@@H]7OC[C@@H](O)[C@H](O)[C@H]7O)[C@@H](O)[C@H](O)[C@H]6O)C(C)(C)C5CC[C@@]4(C)[C@]2(C)CC3)[C@@H]1OC1OC(C)C(O[C@@H]2OC[C@@H](O)[C@H](O[C@@H]3OC[C@@H](O)[C@H](O)[C@H]3O)[C@H]2O)C(O)C1O", "note": "(stereo not given in full)", "activity change, negative = cytotoxicity": "3.69% [at 9.29 µM] (inactive)"}, {"compound": "C/C=C(\\C)C(=O)O[C@H]1[C@H](OC(C)=O)[C@]2(CO)[C@H](O)[C@H](O)[C@]3(C)C(=CCC4[C@@]5(C)CC[C@H](O[C@@H]6O[C@H](C(=O)O)[C@@H](O)[C@H](O[C@@H]7OC[C@H](O)[C@H](O[C@@H]8OC[C@H](O)[C@H](O)[C@H]8O)[C@H]7O)[C@H]6O[C@@H]6O[C@H](CO)[C@@H](O)[C@H](O)[C@H]6O)C(C)(C)C5CC[C@]43C)[C@@H]2CC1(C)C", "note": "(stereo not given in full)", "outcome": "inactive [at 9.29 µM]"}, {"compound": "COC1CC(OC2CCC3(C=O)C(CCC4C3CCC3(C)C(C5=CC(=O)OC5)CCC43O)C2)OC(C)C1OC1OC(CO)C(O)C(O)C1O", "note": "(stereo not given)", "Potency": "172 nM (active)"}, {"compound": "CCCCCCn1c(=O)c(C(=O)Nc2ccc(C(=O)OCCC)cc2)c(O)c2ccccc21", "outcome": "inactive [at 9.29 µM]"}, {"compound": "CCC1NC(=O)C2C(Cl)C(Cl)CN2C(=O)C(C(C)O)NC(=O)CC(c2ccccc2)NC(=O)C(CO)NC1=O", "note": "(stereo not given)", "Potency": "inactive"}]}]}
